Rows were chosen to be rich in hits. Some 15% of all compounds tested hit in one or more screens of this group.
ALOX12 inh = ALOX12 (human) lipoxygenase inhibition | P18054 | purified 12hLO, xylenol orange hydroperoxide absorbance | Potency, µM (doses to about 108 µM), inactives show at the highest dose activity change, negative = inhibition, usual class: inhibitors | 580,000 compounds, 1.1% hits | AID 1671190
Target sequence (P18054 whole entry, looked up): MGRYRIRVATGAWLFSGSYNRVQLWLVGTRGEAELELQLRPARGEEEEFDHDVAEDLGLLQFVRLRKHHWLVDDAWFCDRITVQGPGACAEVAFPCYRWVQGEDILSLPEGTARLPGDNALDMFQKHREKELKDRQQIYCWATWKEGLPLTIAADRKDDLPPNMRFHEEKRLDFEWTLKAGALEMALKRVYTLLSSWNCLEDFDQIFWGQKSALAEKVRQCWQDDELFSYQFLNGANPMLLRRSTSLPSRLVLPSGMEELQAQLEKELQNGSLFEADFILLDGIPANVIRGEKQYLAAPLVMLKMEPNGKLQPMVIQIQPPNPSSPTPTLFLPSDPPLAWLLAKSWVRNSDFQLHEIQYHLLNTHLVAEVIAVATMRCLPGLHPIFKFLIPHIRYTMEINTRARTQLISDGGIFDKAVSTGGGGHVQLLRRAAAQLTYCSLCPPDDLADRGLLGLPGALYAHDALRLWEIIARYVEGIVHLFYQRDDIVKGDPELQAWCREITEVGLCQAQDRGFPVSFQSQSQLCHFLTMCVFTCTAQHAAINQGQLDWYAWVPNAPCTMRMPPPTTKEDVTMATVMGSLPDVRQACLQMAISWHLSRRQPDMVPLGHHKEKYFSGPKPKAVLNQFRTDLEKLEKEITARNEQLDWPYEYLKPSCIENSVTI
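Hydroperoxide product was detected by ferrous iron/xylenol orange as the 573 to 405 nm absorbance ratio. Arachidonic acid at 40 uM (final) was turned over for 30 min at room temperature by 150 nM human 12hLO, pH 7.0 Hepes buffer, after 15 min compound preincubation.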
RORgamma inh = blocks mouse ROR gamma transcriptional activity. P51450. Drosophila S2 Gal4-RORgamma UAS-luciferase reporter, 20 h. Potency, µM (highest dose often 53.6 µM), for the others: at the top dose activity change, negative = inhibition, hits mostly inhibitors. 310,000 compounds, 5.4% hits; note: nearly all actives have a fitted effect of over 60% in size
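ROR gamma transcriptional activity was tracked as Gal4-UAS luciferase output in stably transfected Drosophila Schneider cells, with compound added 1 hr before 700 uM copper sulfate induction and a 20 hr ambient-temperature incubation.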
Gal4-VP16 FLuc = counter-screen for ROR gamma inhibitors: Gal4-VP16 reporter | Drosophila S2 Gal4-VP16 UAS-luciferase, luminescence, 20 h | Potency, µM (highest dose often 53.6 µM), for inactives: at the highest dose activity, negative = inhibition, usual class: inhibitors | 310,000 compounds, 3.5% hits | AID 2546;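 note: Gal4-VP16 expression switched on by copper sulfate through the metallothionein promoter; nearly all actives have a fitted effect of over 50% in size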
DT40 TDP1 CPT = growth inhibition of DT40 Tdp1-/-;hTDP1 cells with camptothecin (screen for TDP1 inhibitors); chicken DT40 Tdp1-/-;hTDP1 cells + 20 nM CPT, ATP luminescence, 48 h; Potency, µM (top dose mostly 46.2 µM), inactives show at the top dose activity change, negative = growth inhibition, actives largely listed as inhibitors; 420,000 compounds, 12% hits; AID 686979; note: nearly all actives have a fitted effect of over 55% in size
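Chicken DT40 Tdp1-/- cells complemented with human TDP1, 400 cells/well, exposed to compounds plus 20 nM camptothecin for at least 48 h at 37 C; viability read as ATP content by CellTiter-Glo luminescence.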
ELG1 repair inh = ELG1-dependent DNA repair inhibition. AID 504467. 330,000 compounds, 2.3% hits. HEK293T ELG1-luciferase reporter, luminescence, 16 h; DNA damage induced by 5-fluorouridine. Potency, µM (top dose mostly 46.1 µM), without a hit: at the top dose activity change, negative = inhibition, most hits filed as inhibitors; note: nearly all actives have a fitted effect of over 55% in size
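Luminescence from the luciferase reporter, measured 30 min after ONE-Glo reagent at room temperature, was the read-out. Beforehand, 2,000 cells per well were exposed for 16 hr at 37 °C to 5-fluorouridine together with compound or vehicle.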
DT40 TDP1 no CPT = qHTS for Inhibitors of human tyrosyl-DNA phosphodiesterase 1 (TDP1): qHTS in cells in absence of CPT. DT40 Tdp1-/- hTDP1 cells, no CPT, ATP luminescence, 48 h. Potency, µM (top dose mostly 46.2 µM), for the others: top-dose activity change, negative = growth inhibition, actives largely listed as inhibitors. 420,000 compounds, 15% hits; note: nearly all actives have a fitted effect of over 55% in size
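Luminescent ATP content (CellTiter-Glo) served as the growth readout. Knockout chicken DT40 cells expressing human TDP1 were exposed to compounds without camptothecin for a minimum 48 hr at 37 °C.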
Starred values were filed as active, the others as inactive; ! = a repeat was not active; [ ] = remark or other dose. Calls come from the whole dose curve; as a rule, active = well fitted curve in the direction sought with a large enough effect; inconclusive = small, poorly fitted or top-dose-only effect, or another doubt; inactive = no such curve, though single readings can be large; an effect the other way counts as inactive or inconclusive. % is set by controls: 0 for no effect and ±100 for the full control effect; potency is the fitted concentration of half-maximal effect.

Screening O=C(Cc1cn2ccsc2n1)N1CCCn2nc(C(O)C3CC3)cc2C1 (stereo not drawn) returned ALOX12 inh 44.7µM*.
Screening CCc1cc2c(=O)nc3n(c2s1)Cc1ccccc1/C3=C(/O)c1ccc(F)cc1 returned ALOX12 inh 0.0%, RORgamma inh inconclusive, Gal4-VP16 FLuc inconclusive and ELG1 repair inh 12.3%.
COc1ccc(OCCNC(=O)C2(C)CCN2Cc2ccc3ccccc3c2)cc1 (stereo not drawn) was read as ALOX12 inh -0.8%, DT40 TDP1 CPT 29.1µM* and DT40 TDP1 no CPT 16.4µM*.
CCc1nc2c(OCc3ccc(C#N)cc3)cccn2c1N(C)C(=O)C(C)C was read as ALOX12 inh -4.3%, DT40 TDP1 CPT inconclusive and DT40 TDP1 no CPT inconclusive.
Screening Cc1ccccc1NC(=O)C1=C(Cl)CCCC1 returned ALOX12 inh -4.8%.
Screening CCC(C)(C)C(=O)Nc1ncc(S(=O)(=O)c2ccc([N+](=O)[O-])cc2)s1 returned ALOX12 inh inconclusive, RORgamma inh 10.1%, Gal4-VP16 FLuc 0.3%, DT40 TDP1 CPT inconclusive, ELG1 repair inh inconclusive and DT40 TDP1 no CPT inconclusive.
Screening Cc1cc(=O)oc2ccc(OCC(=O)NCc3ccco3)cc12 returned ALOX12 inh -25.8%, RORgamma inh 0.9%, Gal4-VP16 FLuc 1.7%, DT40 TDP1 CPT -0.2%, ELG1 repair inh inconclusive and DT40 TDP1 no CPT -1.4%.
`CNC(=O)c1ccc(CN2CCCC(CCc3ccccc3C(F)(F)F)C2)o1` (stereo not drawn) gave ALOX12 inh 60.0%.
`O=C(CNS(=O)(=O)c1cccc(Cl)c1)Nc1ccc(-c2nc3ccccc3s2)cc1` gave ALOX12 inh -24.0%, RORgamma inh -35.3%, Gal4-VP16 FLuc 2µM*, DT40 TDP1 CPT -14.7%, ELG1 repair inh inconclusive and DT40 TDP1 no CPT -5.4%.
For COCCNC(=O)c1cnn2c(C(F)(F)F)cc(-c3ccc(C)cc3)nc12 the results were ALOX12 inh -0.8%, RORgamma inh 8.0%, Gal4-VP16 FLuc -1.7%, DT40 TDP1 CPT inconclusive, ELG1 repair inh 5.8µM* and DT40 TDP1 no CPT inconclusive.
COc1ccc(-c2csc3nc(-c4ccccc4OC)oc(=O)c23)cc1 was read as ALOX12 inh -11.4%, RORgamma inh 11.2µM*, Gal4-VP16 FLuc -19.1%, DT40 TDP1 CPT 20.6µM*, ELG1 repair inh -7.2% and DT40 TDP1 no CPT 23.1µM*.
Screening c1cnc2ccc3ncccc3c2c1 returned ALOX12 inh inconclusive, RORgamma inh -8.6%, Gal4-VP16 FLuc 1.1%, DT40 TDP1 CPT inconclusive, ELG1 repair inh inconclusive and DT40 TDP1 no CPT -10.6%.
CCC1CCCCN1S(=O)(=O)c1ccc(NC(=O)c2nc(S(C)(=O)=O)ncc2Cl)cc1 (stereo not drawn) was read as ALOX12 inh inconclusive, RORgamma inh 3.16µM*, Gal4-VP16 FLuc 3.98µM*, DT40 TDP1 CPT 1.46µM*, ELG1 repair inh inconclusive and DT40 TDP1 no CPT 2.59µM*.
For Cc1ccc(O)c(CNc2cnc3ccccc3c2)c1 the results were ALOX12 inh -7.8%, RORgamma inh 6.6%[1.91 µM], Gal4-VP16 FLuc 17.3%, DT40 TDP1 CPT -20.3%, ELG1 repair inh inconclusive and DT40 TDP1 no CPT inconclusive.
CN(CC(=O)Nc1ccccc1Br)C(=O)CN1CCN(Cc2cccc(Cl)c2)CC1 was read as ALOX12 inh -11.4%, DT40 TDP1 CPT inconclusive, ELG1 repair inh 18.3µM* and DT40 TDP1 no CPT inconclusive.
For CC1=C(c2ccc(C)c(C)c2)S(=O)(=O)N(Cc2ccc(C(=O)NCCC(C)C)cc2)C1=O the results were ALOX12 inh 0.5%.
c1ccc(-c2csc3ncnc(NCCN4CCOCC4)c23)cc1 was read as ALOX12 inh 0.0%, RORgamma inh -24.2%, Gal4-VP16 FLuc inconclusive, DT40 TDP1 CPT 11.6µM*, ELG1 repair inh 16.4µM* and DT40 TDP1 no CPT 9.2µM*.
Screening CCn1c(SCC(=O)N=Nc2c(O)[nH]c3ccccc23)nc2ccccc21 returned ALOX12 inh 8.0%, RORgamma inh -2.9%, Gal4-VP16 FLuc -3.0%, DT40 TDP1 CPT 16.4µM*, ELG1 repair inh -29.1% and DT40 TDP1 no CPT 16.4µM*.
`CCCCNc1n[n+](C)c(-c2cccc(C)c2)s1` gave RORgamma inh -31.5%, Gal4-VP16 FLuc -10.2% and ELG1 repair inh 21.9%.
For CCCCn1c(N2CCC(Cc3ccccc3)CC2)nc2c1c(=O)[nH]c(=O)n2C the results were ALOX12 inh -20.9%, RORgamma inh -44.4%[0.365 µM], DT40 TDP1 CPT 23.1µM*, ELG1 repair inh inconclusive and DT40 TDP1 no CPT 20.6µM*.
Cc1ccccc1-c1nc(-c2ccc(NC(=O)c3cccs3)cc2)no1 was read as ALOX12 inh 20.0%, RORgamma inh -8.0%, Gal4-VP16 FLuc -0.1%, DT40 TDP1 CPT 23.1µM*, ELG1 repair inh inconclusive and DT40 TDP1 no CPT inconclusive.
`Cc1nc(-c2ccc(S(=O)(=O)NCc3ccccn3)s2)cs1` gave ALOX12 inh 0.0%, RORgamma inh 10µM*, Gal4-VP16 FLuc inconclusive, DT40 TDP1 CPT -16.6%, ELG1 repair inh -8.5% and DT40 TDP1 no CPT inconclusive.
CCCCCCCCCCS(=O)(=O)N/N=C/c1ccc(O)cc1 was read as ALOX12 inh inconclusive, RORgamma inh -1.1%, Gal4-VP16 FLuc inconclusive, DT40 TDP1 CPT 16.4µM*, ELG1 repair inh 6.3% and DT40 TDP1 no CPT inconclusive.
For O=[N+]([O-])c1c(Nc2cccc(Cl)c2Cl)cc(Cl)c2nonc12 the results were ALOX12 inh 15.8µM*.
For CCN(CC)C(=O)[C@H]1C[C@H](CC(=O)NCCCN(C)C)C(=O)N2CCc3c([nH]c4ccc(Cl)cc34)[C@]12C the results were ALOX12 inh -5.9%, DT40 TDP1 CPT 18.4µM*, ELG1 repair inh inconclusive and DT40 TDP1 no CPT inconclusive.
Screening COc1cccc(/C=N/NC(=O)Cn2nc(C)c([N+](=O)[O-])c2C)c1O returned ALOX12 inh -10.5%, RORgamma inh 0.355µM*, Gal4-VP16 FLuc 0.794µM*, DT40 TDP1 CPT 5.8µM*, ELG1 repair inh -2.2% and DT40 TDP1 no CPT 5.8µM*.
CC1c2ccsc2CCN1S(=O)(=O)c1ccccc1 (stereo not drawn) was read as ALOX12 inh 0.0%, RORgamma inh inconclusive, Gal4-VP16 FLuc inconclusive, DT40 TDP1 CPT -17.8%, ELG1 repair inh inconclusive and DT40 TDP1 no CPT -16.5%.
`Cc1ccc(C)c(Cn2c(O)c(N=NC(=S)Nc3ccccc3F)c3ccccc32)c1` gave ALOX12 inh 3.6%, RORgamma inh -42.1%, Gal4-VP16 FLuc inconclusive, DT40 TDP1 CPT 5.17µM*, ELG1 repair inh inconclusive and DT40 TDP1 no CPT 2.91µM*.
For N#Cc1ccc(-c2cccs2)nc1SCc1cccnc1 the results were ALOX12 inh inconclusive, RORgamma inh -23.5%, Gal4-VP16 FLuc -6.2%, DT40 TDP1 CPT 0.517µM*, ELG1 repair inh 23.7% and DT40 TDP1 no CPT 0.411µM*.
O=C(NCC1(COc2cnccn2)C[C@@H](O)[C@@H](O)C1)Nc1cccnc1 (stereo partly drawn) was read as ALOX12 inh 25.1µM*.

Bioassay records as filed in PubChem BioAssay.
